Structures can show the parent of a compound that is named as a salt.
Tested on: thyroid hormone receptor (endogenous TRα and TRβ)
Design: species or system GH3-TRE-Luc (rat pituitary); GH3-TRE-Luc luciferase reporter, antagonist mode against 1 nM T3, loss of signal, qHTS
Settings: read-out: Average AC50 (uM) GH3-TRE-Antag, antagonist mode, 1 nM T3, no GH3 cytotoxicity hit

Structure (SMILES) | AC50 [µM]
CCCOc1ccc(C(=O)OCCN(CC)CC)cc1N [Proparacaine hydrochloride] | > 50
O=C(O)[C@@H]1[C@H](C(=O)O)[C@H]2CC[C@@H]1O2 [Endothal] | 77.2
C=C/C(C)=C/C/C=C(\C)CCC=C(C)C [alpha-Farnesene] | 44.9
O=C(CS)OCCOC(=O)CS [Ethane-1,2-diyl bis(sulfanylacetate)] | 51.5
CN(C)C(=O)Nc1ccc(Oc2ccc(Cl)cc2)cc1 [Chloroxuron] | 64.2
Cc1ccc(S(=O)(=O)NC2CCCCC2)cc1 [N-Cyclohexyl-4-methylbenzenesulfonamide] | > 90
CCCC(=O)c1cc(O)c(O)cc1O [2',4',5'-Trihydroxybutyrophenone] | 52.7
CCC(Cc1c(I)cc(I)c(N)c1I)C(=O)O (stereo not drawn) [Iopanoic acid] | > 20
Cc1cc(O)c2c(c1)C(=O)c1cccc(O)c1C2=O [Chrysophanic acid] | 40.7

From paper PMC6792352, “Limited Chemical Structural Diversity Found to Modulate Thyroid Hormone Receptor in the Tox21 Chemical Library” (Environmental Health Perspectives, 2019)
